# Several values for one entry are separate records, joined by “and”; a condition that tells them apart may be missing. Equal values may be shown once. Where a structure was tested more than once in an assay, its records may differ in their call. Activity calls are given as the source filed them. The calls were made as follows: active = hit-call score of the fitted dose curve at least 0.9, where 1 is the maximum; inactive = score below 0.9.
# What was measured:
# Conditions in all cases: primary human HUVEC with PBMC; actives raise or lower the signal
# [1] = BSK_LPS_PGE2: BioMAP Diversity Plus: LPS Assay for Prostaglandin E2 (PGE2) Biomarker Activity (AID 2283082);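 as to AC50: secreted prostaglandin E2 measured by ELISA in LPS-stimulated co-culture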
# In short: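 HUVEC plus human PBMC co-culture stimulated with LPS; secreted PGE2 quantified by ELISA 24 h after chemical dosing. Activity fitted bidirectionally against DMSO baseline; parallel SRB staining (0.1% SRB after 10% TCA fixation, 560 nm) flags overt cytotoxicity.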
# [2] = read-out: Macrophage colony-stimulating factor (MCSF), CSF1 (gene 1435); test: BSK_LPS_MCSF: BioMAP Diversity Plus: LPS Assay for Macrophage colony-stimulating factor (MCSF) Biomarker Activity (AID 2283083)
# In short: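 Bidirectional fitting against DMSO was applied to M-CSF levels read by ELISA at 24 h post-dose. The system pairs human umbilical vein endothelium with peripheral blood mononuclear cells; parallel SRB staining tracked cytotoxicity.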
# [3] = read-out: Tissue Factor, F3 (gene 2152); test: BSK_LPS_TissueFactor: BioMAP Diversity Plus: LPS Assay for Tissue Factor Biomarker Activity (AID 2283084)
# In short: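 Compound was added to an endothelial cell/PBMC co-culture, and after 24 h tissue factor (CD142) was read by ELISA. Gain or loss of signal was fitted against a DMSO baseline, and parallel SRB staining (560 nm) tracked overt cytotoxicity.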
# [4] = read-out: Tumor necrosis factor (Homo sapiens) (UniProt P01375); test: BSK_LPS_TNFa: BioMAP Diversity Plus: LPS Assay for Tumour Necrosis Factor alpha (TNFa) Biomarker Activity (AID 2283085)
# In short: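 Human umbilical vein endothelial cells co-cultured with PBMC and stimulated with LPS. TNFa was measured by ELISA 24 h after chemical dosing, fitted bidirectionally relative to DMSO.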
# [5] = read-out: Vascular cell adhesion molecule 1 (VCAM1), VCAM1 (gene 7412); test: BSK_LPS_VCAM1: BioMAP Diversity Plus: LPS Assay for Vascular cell adhesion molecule 1 (VCAM1) Biomarker Activity (AID 2283086)
# In short: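 Human umbilical vein endothelial cells co-cultured with PBMC and stimulated with LPS; VCAM-1 measured by ELISA 24 h after dosing. Bidirectional curve fitting against DMSO baseline; cytotoxicity tracked in parallel by SRB total-protein staining.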
# CD38, CD38 (gene 952) = test: BSK_SAg_CD38: BioMAP Diversity Plus: SAg Assay for CD38 Biomarker Activity (AID 2283087)
# In short: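 Human HUVEC plus PBMC co-culture stimulated with superantigen; CD38 measured by ELISA 24 h after chemical dosing. Fluorescence read-out, bidirectional fit against DMSO; cytotoxicity tracked in parallel by SRB and Alamar Blue.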
# CD40, CD40 (gene 958) = test: BSK_SAg_CD40: BioMAP Diversity Plus: SAg Assay for CD40 Biomarker Activity (AID 2283088)
# In short: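 CD40 is measured by fluorescence ELISA in an endothelial/PBMC primary human co-culture at 24 h post-dose. Fitting is bidirectional, DMSO baseline. Parallel SRB staining (560 nm) flags cytotoxicity.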
# CD69, CD69 (gene 969) = test: BSK_SAg_CD69: BioMAP Diversity Plus: SAg Assay for CD69 Biomarker Activity (AID 2283089);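 as to AC50: cell surface CD69 protein quantified by ELISA with fluorescence detection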
# In short: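 Endothelial/PBMC co-culture; chemical added; 24 h incubation; CD69 ELISA with fluorescence detection; bidirectional fit vs DMSO.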
# [6] = read-out: Monocyte Chemoattractant Protein-1 (MCP1), CCL2 (gene 6347); test: BSK_SAg_MCP1: BioMAP Diversity Plus: SAg Assay for Monocyte Chemoattractant Protein-1 (MCP1) Biomarker Activity (AID 2283090)
# In short: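 MCP-1 levels in the endothelial–PBMC SAg co-culture were quantified by ELISA at 24 h post-dosing; both increases and decreases versus DMSO scored. Cytotoxicity monitored by SRB total protein in parallel cultures.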
# [7] = read-out: E-selectin (Homo sapiens) (UniProt P16581); test: BSK_SAg_Eselectin: BioMAP Diversity Plus: SAg Assay for Eselectin Biomarker Activity (AID 2283091)
# In short: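 Cell-surface E-selectin is read by ELISA at 24 h in the SAg co-culture of HUVEC and PBMC. Curves are fitted in both directions relative to DMSO. Parallel SRB total-protein staining tracks overt toxicity.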
# Chain of E-selectin (Homo sapiens) (P16581 whole entry, looked up): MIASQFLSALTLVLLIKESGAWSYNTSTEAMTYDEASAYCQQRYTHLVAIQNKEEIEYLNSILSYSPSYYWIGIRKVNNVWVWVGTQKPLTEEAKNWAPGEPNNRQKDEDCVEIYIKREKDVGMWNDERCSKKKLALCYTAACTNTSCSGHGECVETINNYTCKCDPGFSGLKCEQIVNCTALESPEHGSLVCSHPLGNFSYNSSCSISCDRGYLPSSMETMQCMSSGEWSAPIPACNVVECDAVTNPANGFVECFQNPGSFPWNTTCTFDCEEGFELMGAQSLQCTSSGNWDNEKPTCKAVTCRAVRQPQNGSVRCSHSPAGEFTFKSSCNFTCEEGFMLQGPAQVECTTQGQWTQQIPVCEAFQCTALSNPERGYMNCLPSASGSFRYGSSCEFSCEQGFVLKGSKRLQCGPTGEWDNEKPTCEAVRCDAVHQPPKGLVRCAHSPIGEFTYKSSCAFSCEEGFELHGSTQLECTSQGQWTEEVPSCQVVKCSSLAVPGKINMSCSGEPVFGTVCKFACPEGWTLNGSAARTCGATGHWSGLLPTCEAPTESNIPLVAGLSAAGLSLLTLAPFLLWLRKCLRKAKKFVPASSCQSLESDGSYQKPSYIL
# Chain of Tumor necrosis factor (Homo sapiens) (P01375 whole entry, looked up): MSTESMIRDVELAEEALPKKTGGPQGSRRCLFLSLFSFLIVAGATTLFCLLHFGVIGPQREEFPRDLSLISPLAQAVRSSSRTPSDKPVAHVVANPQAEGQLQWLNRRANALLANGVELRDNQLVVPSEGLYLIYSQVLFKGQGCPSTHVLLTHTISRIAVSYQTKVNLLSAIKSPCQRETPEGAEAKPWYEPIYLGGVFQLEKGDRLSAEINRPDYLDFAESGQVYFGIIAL
SMILES,outcome [1],outcome [2],outcome [3],outcome [4],outcome [5],"outcome (CD38, CD38 (gene 952))","outcome (CD40, CD40 (gene 958))","outcome (CD69, CD69 (gene 969))",outcome [6],outcome [7],AC50 [1],AC50 [7],AC50 [2],"AC50 (CD38, CD38 (gene 952))","AC50 (CD40, CD40 (gene 958))","AC50 (CD69, CD69 (gene 969))",AC50 [6],AC50 [4],AC50 [5],AC50 [3]
O=C(O)C(F)(F)C(F)(F)C(F)(F)F,inactive,inactive,inactive,inactive,inactive,inactive,inactive,inactive,inactive,inactive,,,,,,,,,,
NC(=O)C(F)(F)C(F)(F)C(F)(F)C(F)(F)F,inactive,inactive,inactive,inactive,inactive,inactive,inactive,inactive,inactive,inactive,,,,,,,,,,
O=C(O)C(F)(OC(F)(F)C(F)(OC(F)(F)C(F)(F)C(F)(F)F)C(F)(F)F)C(F)(F)F (stereo not given),inactive,inactive,inactive,inactive,inactive,inactive,inactive,inactive,inactive,inactive,,,,,,,,,,
CC(C)(C)C(=O)CC(=O)C(F)(F)C(F)(F)C(F)(F)F,inactive,inactive,inactive,inactive,inactive,inactive,inactive,inactive,inactive,inactive,30 µM (active),41.1 µM (active),,,,,,,,
O[Si](c1ccccc1)(c1ccccc1)c1ccccc1,,,inactive,inactive,inactive,,,,,,11.6 µM (active),31 µM (active),20 µM (active),32.6 µM (active),29.6 µM (active),31.7 µM (active),32.5 µM (active),,,
CCCCCCOC(=O)c1ccccc1O,inactive,inactive,,,,inactive,,,,,39.8 µM (active),38.3 µM (active) and 39.5 µM (active),,40.5 µM (active),45.2 µM (active) and 29.1 µM (active),39.3 µM (active) and 45.2 µM (active),27.6 µM (active) and 45.1 µM (active),37.3 µM (active) and 39.6 µM (active),40.2 µM (active) and 38.2 µM (active),
OCC(F)(F)C(F)(F)C(F)(F)C(F)F,inactive,inactive,inactive,inactive,inactive,inactive,inactive,inactive,inactive,inactive,,,,,,,,,,
N=C(N)C(F)(F)C(F)(F)C(F)(F)C(F)(F)C(F)(F)C(F)(F)C(F)(F)F,inactive,inactive,,inactive,inactive,inactive,inactive,inactive,inactive,inactive,,48.3 µM (active),47 µM (active),53.6 µM (active),54.7 µM (active),51 µM (active),55 µM (active),33.1 µM (active),40.3 µM (active),
O=S(=O)(OCCOC(F)(F)F)C(F)(F)F,inactive,inactive,inactive,inactive,inactive,inactive,inactive,inactive,inactive,inactive,,,,,,,,,,
OCC(F)(F)C(F)(F)C(F)(F)C(F)(F)C(F)(F)C(F)F,inactive,inactive,inactive,inactive,inactive,inactive,inactive,inactive,inactive,inactive,,,,,,,,,,
OCCCC(F)(F)C(F)(F)C(F)(F)C(F)(F)C(F)(F)C(F)(F)C(F)(F)F,inactive,,,,,,,,,,,44.2 µM (active) and 38.8 µM (active),46 µM (active) and 47.8 µM (active),47.1 µM (active) and 49.3 µM (active),48 µM (active) and 50.1 µM (active),42.4 µM (active) and 41.7 µM (active),43.2 µM (active) and 46.3 µM (active),48 µM (active) and 25.8 µM (active),51.4 µM (active) and 43.6 µM (active),49.9 µM (active) and 45.5 µM (active)
C=CC(=O)OCC(F)(F)C(F)(F)C(F)(F)C(F)(F)C(F)(F)C(F)(F)C(F)(F)F,inactive,inactive,inactive,inactive,inactive,inactive,inactive,inactive,inactive,inactive,,,,,,,,,,
FC(F)(F)C(F)(F)C(F)(F)C(F)(F)C(F)(F)C(F)(F)CC1CO1 (stereo not given),inactive,inactive,inactive,inactive,inactive,inactive,inactive,inactive,inactive,inactive,,,,,,,,,,
CC(CCl)OP(=O)(OC(C)CCl)OC(C)CCl (stereo not given),inactive,inactive,inactive,inactive,inactive,inactive,inactive,inactive,inactive,inactive,,,,,,,,,,
O=C(O)C(F)(F)C(F)(F)C(F)(F)C(F)(F)C(F)(F)C(F)(F)C(F)(F)C(F)(F)Cl,,inactive,,inactive,inactive,,,,,inactive,21.9 µM (active) and 22 µM (active),,19.4 µM (active),50.4 µM (active) and 30 µM (active),38.2 µM (active) and 45.9 µM (active),30 µM (active) and 45 µM (active),45.9 µM (active) and 50.4 µM (active),,30 µM (active),
C=CC(=O)OCC(F)(F)C(F)(F)C(F)(F)C(F)(F)COC(=O)C=C,inactive,,,,,,,,,,8.08 µM (active),15.5 µM (active) and 15.3 µM (active),21.4 µM (active) and 21.3 µM (active),17.6 µM (active) and 20.6 µM (active),13.1 µM (active) and 15.1 µM (active),14.5 µM (active) and 17.3 µM (active),27.9 µM (active) and 25.1 µM (active),18.3 µM (active) and 18.1 µM (active),16.6 µM (active) and 16.4 µM (active),
O=C(O)C(F)(F)C(F)(F)F,inactive,inactive,inactive,inactive,inactive,inactive,inactive,inactive,inactive,inactive,,,,,,,,,,

SMILES,outcome [1],outcome [2],outcome [3],outcome [4],outcome [5],"outcome (CD38, CD38 (gene 952))","outcome (CD40, CD40 (gene 958))","outcome (CD69, CD69 (gene 969))",outcome [6],outcome [7],AC50 [1],AC50 [7],AC50 [2],"AC50 (CD38, CD38 (gene 952))","AC50 (CD40, CD40 (gene 958))","AC50 (CD69, CD69 (gene 969))",AC50 [6],AC50 [4],AC50 [5],AC50 [3]
O=C(O)C=C(C(F)(F)F)C(F)(F)F,inactive,inactive,,inactive,,inactive,inactive,,inactive,,,26.8 µM (active) and 22.9 µM (active),8.27 µM (active),,40.3 µM (active),22.8 µM (active) and 30 µM (active),18.8 µM (active),,10.5 µM (active) and 10.2 µM (active),
FC(F)(F)C(F)(F)C(F)(F)CI,inactive,inactive,inactive,inactive,inactive,inactive,inactive,inactive,inactive,inactive,,,,,,,,,,
CCCCCCCCC(F)(F)C(F)(F)C(F)(F)C(F)(F)C(F)(F)C(F)(F)F,inactive,inactive,inactive,inactive,inactive,inactive,inactive,inactive,inactive,inactive,,,,,,,,,,
FC(F)(F)C(F)(F)C(F)(F)C(F)(F)C(F)(F)C(F)(F)C(F)(F)Br,inactive,inactive,inactive,inactive,inactive,inactive,inactive,inactive,inactive,inactive,,,,,,,,,,
CCc1c(Br)c(Br)c(Br)c(Br)c1Br,inactive,inactive,inactive,inactive,inactive,,inactive,inactive,inactive,inactive,,,,20 µM (active),,,,,,
FC(F)(F)C(F)(F)C(F)(F)C(F)(F)C(F)(F)C(F)(F)C(F)(F)C(F)(F)CCS,inactive,inactive,inactive,inactive,inactive,inactive,inactive,inactive,inactive,inactive,,,,,,,,,,1.02 µM (active)
CCCCNc1ccccc1,inactive,inactive,inactive,inactive,inactive,inactive,inactive,inactive,inactive,inactive,,,,,,,,,,
Cc1ccc(S(=O)(=O)OCC(F)(F)C(F)(F)C(F)(F)C(F)(F)C(F)(F)C(F)F)cc1,inactive,inactive,inactive,inactive,inactive,inactive,inactive,inactive,inactive,inactive,,,,,,,,,,
CCCCC(CC)COP(=O)(O)OCC(CC)CCCC (stereo not given),inactive,inactive,inactive,inactive,inactive,inactive,inactive,inactive,inactive,inactive,,,,,,,,,,
OCCCC(F)(F)C(F)(F)C(F)(F)F,inactive,inactive,inactive,inactive,inactive,inactive,inactive,inactive,inactive,inactive,,,,,,,,,,
FC(F)(F)C(F)(F)C(F)(F)C(F)(F)C(F)(F)CCI,inactive,inactive,inactive,inactive,inactive,inactive,inactive,inactive,inactive,inactive,,,,,,,,,,
FC(F)(F)C(F)(F)CNCC(F)(F)C(F)(F)F,inactive,inactive,,inactive,inactive,inactive,inactive,inactive,inactive,inactive,,,6.78 µM (active),,,,,,,
O=C(O)C(F)(F)C(F)(F)C(F)(F)C(F)(F)F,inactive,inactive,,inactive,inactive,inactive,inactive,inactive,inactive,inactive,,,8.3 µM (active),,,,,,,
O=C(O)C(F)(F)C(F)(F)OC(F)(F)F,inactive,inactive,inactive,inactive,inactive,inactive,inactive,inactive,inactive,inactive,,,,,,,,,,
O=C(O)C(F)(OC(F)(F)C(F)(OC(F)(F)C(F)(OC(F)(F)C(F)(F)C(F)(F)F)C(F)(F)F)C(F)(F)F)C(F)(F)F (stereo not given),inactive,inactive,inactive,inactive,inactive,inactive,inactive,inactive,inactive,inactive,,,,,,,,,,
CCO[Si](CCC(F)(F)C(F)(F)C(F)(F)C(F)(F)C(F)(F)C(F)(F)F)(OCC)OCC,inactive,inactive,inactive,inactive,inactive,inactive,inactive,inactive,inactive,inactive,,,,,,,,,,
C=C(C)C(=O)OCC(F)(F)C(F)(F)C(F)(F)C(F)(F)C(F)(F)C(F)(F)C(F)(F)F,inactive,inactive,inactive,inactive,inactive,inactive,inactive,inactive,inactive,inactive,,,,,,,,0.0246 µM (active),,

# Source: PubChem BioAssay (EPA / NIEHS)
